HT1080-NT tox: kills 2HG-producing HT-1080-NT fibrosarcoma cells. HT-1080-NT fibrosarcoma viability, CellTiter-Glo ATP luminescence, 48 h. Potency, µM (top dose mostly 46.1 µM), usual class: cytotoxic. hit rate 1.6% among 360,000;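 further: NT is the 2HG producing partner of a matched IDH1 knockdown line; nearly all actives have a fitted effect of over 55% in size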
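A 48-hour cytotoxicity screen used HT-1080-NT cells plated 2 hours before compound delivery. ATP-based CellTiter-Glo luminescence measured viability, normalized to DMSO and no-cell controls.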
HT1080 IDH1KD tx: kills HT-1080 cells with IDH1 knockdown. HT-1080 IDH1 knockdown viability, ATP luminescence, 48 h. AID 686971. Potency, µM (titrated, usually from 46.1 µM), hits mostly cytotoxic. hit rate 2% among 360,000
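Cytotoxicity counter-line: IDH1KD HT-1080, 48 h, CellTiter-Glo. Curves classed by r2, magnitude and activity.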
KB-V1 MDR tox: kills drug-selected multidrug resistant KB-V1 cells. KB-V1 MDR cells viability, CellTiter-Glo, 72 h. Potency, µM (highest dose often 46.1 µM), most hits filed as cytotoxic. hit rate 3.4% among 400,000; further: nearly all actives have a fitted effect of over 60% in size
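KB-V1 cells (P-gp-expressing MDR subline of KB-3-1) in phenol-red-free DMEM with 10% FBS were exposed to library compounds over a concentration series for 72 h at 37 degrees C. Viability read by CellTiter-Glo luminescence; concentration-effect curves fitted after normalization.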
KB-3-1 tox: KB-3-1 parental cell cytotoxicity; KB-3-1 viability, CellTiter-Glo ATP luminescence, 72 h; Potency, µM (series often up to 46.1 µM), usual class: cytotoxic; hit rate 1.4% among 400,000; AID 1347075; further: nearly all actives have a fitted effect of over 60% in size
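Luminescent ATP read-out (CellTiter-Glo) measures survival of drug-naive KB-3-1 cells after 72 h compound exposure at 37 °C. Titration series was screened from lowest to highest concentration, with DMSO vehicle plates as background controls.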
ATXN2 expr inh: reduces ATXN2 reporter expression in HEK-293 cells; HEK-293 ATXN2-luciferase reporter, luminescence, 24 h; Potency, µM (top dose mostly 57 µM), hits mostly inhibitors; hit rate 0.72% among 360,000; AID 1745845; further: nearly all actives have a fitted effect of over 55% in size
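qHTS (up to 57 uM final) was run with 24 h compound exposure of reporter cells at 37 °C. Each well was multiplexed: SteadyGlo luminescence measured ATXN2-luciferase expression after a fluorogenic Gly-Phe-AFC viability readout (25 uM final).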
ATXN viability: viability counter-screen for ATXN expression inhibitors. S2 cells (HEK-293 line with an ATXN2-luciferase reporter) viability, CellTiter-Fluor protease fluorescence, 24 h. Potency, µM (top dose mostly 56.7 µM), most hits filed as cytotoxic. hit rate 0.49% among 400,000. AID 651635; further: nearly all actives have a fitted effect of over 40% in size
Hits are given with their value; - = inactive; ? = inconclusive; . = no result shown. This is a sample that favours compounds with a hit; in the whole collection about 6.2% have one here. The call rests on the fitted dose curve; in most records, active means well fitted curve in the direction sought with a large enough effect; inconclusive means small, poorly fitted or top-dose-only effect, or another doubt; inactive means no such curve, though single readings can be large; an effect the other way counts as inactive or inconclusive.

SMILES | HT1080-NT tox | HT1080 IDH1KD tx | KB-V1 MDR tox | KB-3-1 tox | ATXN2 expr inh | ATXN viability
CO[C@@H]1[C@@H](O[C@@H]2O[C@H](C)[C@@H](O[C@H]3C[C@@](C)(O)[C@@H](OC(=O)CC(C)C)[C@H](C)O3)[C@H](N(C)C)[C@H]2O)[C@@H](CC=O)C[C@@H](C)[C@@H](O)/C=C/C=C/C[C@@H](C)OC(=O)C[C@H]1O | . | . | . | . | . | -
Cc1cccc(NS(=O)(=O)c2ccc3c(c2)CC(C)N3C(=O)C2CCC2)c1C (stereo unspecified) | . | . | ? | 23µM | - | ?
COc1cc(-c2cc(C)c3cccc(OC)c3n2)cc2c1OCCN(C(=O)CCn1nc(C)cc1C)C2 | . | . | . | . | . | -
O=C(/C=C/c1cccc([N+](=O)[O-])c1)n1cnc2ccccc21 | ? | 2.6µM | ? | ? | ? | .
COc1ccccc1/C=C/C1(C(=O)NC2CCCC2)CC(=O)N1c1ccc(C)cc1 (stereo unspecified) | ? | ? | 2.9µM | 21µM | ? | ?
Cc1oc(-c2ccccc2NC(=O)c2ccccc2)nc1CNC(=O)C1CC(=O)OC12CCCCC2 (stereo unspecified) | . | . | . | . | . | -
Cc1nc(N2N=C3/C(=C/c4ccc(F)cc4)CCCC3C2c2ccc(F)cc2)sc1C(=O)N(C)C (stereo unspecified) | - | - | 21µM | ? | ? | .
COc1ccc(CN2C(=O)CN(S(C)(=O)=O)CC2(C)C(=O)Nc2ccc3c(c2)OCCO3)cc1OC (stereo unspecified) | - | - | - | - | . | .
O=C(Nc1cccc(-c2nnc(-c3ccccc3)o2)c1)c1ccc(Br)o1 | - | ? | 21µM | - | ? | 35µM
O=S1(=O)N=C(Oc2cccc(C(F)(F)F)c2)c2ccccc21 | . | . | - | ? | . | .
CCc1cccc(N2C(=O)N(Cc3c(F)cccc3Cl)c3ccccc3S2(=O)=O)c1 | . | . | ? | - | - | -
Cc1cc(C(=O)N2CCN(c3cccc(Cl)c3)CC2)n(-c2ccccc2)n1 | . | . | . | . | - | .
COc1ccc(-c2nc(CSCC(=O)NCCC3=CCCCC3)c(C)o2)cc1OC | - | - | 21µM | - | - | ?
CCOC(=O)COc1ccc2c(C)c(CCN(CC)CC)c(=O)oc2c1 | . | . | . | . | . | -
N#Cc1ccccc1S(=O)(=O)N1CCN(C(=O)C2COc3ccccc3O2)CC1 (stereo unspecified) | - | - | 21µM | - | - | -
COc1cc(-c2ccc3ncnc(NCc4ccc(C)o4)c3c2)cc(OC)c1OC | . | . | - | ? | . | .
COc1ccc(S(=O)(=O)N(C(C)=O)c2ccc(OC(C)=O)c3ccccc23)cc1[N+](=O)[O-] | 20.6µM | ? | ? | ? | . | ?
CCOC(=O)c1ccc(NC(=O)c2c(NCc3cc(OC)c(OC)cc3OC)sc3c2CCCC3)cc1 | . | . | - | - | - | 31.6µM
Cc1ccc(COc2ccc(/C=N/NC(=O)c3nnn(-c4nonc4N)c3COc3ccc(F)cc3)cc2)cc1 | - | - | ? | ? | - | -
Cn1nnnc1Sc1ncnc2scc(-c3ccc[nH]3)c12 | . | . | ? | ? | 10µM | ?
COc1ccc(OC)c(NC(=O)Nc2nc(C(N)c3ccccc3Cl)cs2)c1 (stereo unspecified) | ? | ? | - | - | ? | ?
O=C(NCC1CCCO1)c1ccc(NC(=O)c2ccc(Br)cc2)cc1 (stereo unspecified) | - | - | ? | - | - | ?
Cn1cccc1/C=C1\SC(=Nc2cccc(O)c2)NC1=O | ? | 15µM | - | ? | . | 16µM
Cc1nn2c3c(cnc2c1-c1ccc(Cl)cc1)C(=O)CC(c1ccco1)C3 (stereo unspecified) | - | - | 5.8µM | - | - | -
Cc1cc(NO)nc(-c2ccc(Br)cc2)n1 | 10µM | - | - | - | - | -
COc1cccc(C(=O)Nc2ccc3oc(-c4cccc5c(Br)cccc45)nc3c2)c1 | . | . | ? | - | - | -
O=C1OC(CO)CN1Cc1ccccc1 (stereo unspecified) | - | - | ? | - | - | -
COc1ccc(NC(=O)CC2C(=O)N(C)C(=S)N2Cc2ccco2)cc1 (stereo unspecified) | - | - | - | - | - | -
CC(=O)OCC(=O)[C@H]1CC[C@H]2[C@@H]3CC=C4C[C@@H](O)CC[C@]4(C)[C@H]3CC[C@]12C | - | - | ? | - | - | -

From PubChem BioAssay
